Bioassay records: PubChem BioAssay, National Center for Advancing Translational Sciences (NCATS)
HT1080-NT tox = kills 2HG-producing HT-1080-NT fibrosarcoma cells. HT-1080-NT fibrosarcoma viability, CellTiter-Glo ATP luminescence, 48 h. Potency, µM (top dose mostly 46.1 µM), most hits filed as cytotoxic. actives 1.6% (n = 360,000). AID 686970;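 further: NT is the 2HG producing partner of a matched IDH1 knockdown line; nearly all actives have a fitted effect of over 55% in size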
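Read-out is CellTiter-Glo luminescence after 10 minutes at room temperature, following 48 hours' compound treatment of HT-1080-NT cells (750 cells/well, RPMI, 5% FBS, 37 degrees C).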
IL-1B inflam inh = inflammasome signaling inhibition, IL-1 beta readout; activity change, % at 57.5 µM; THP-1 LPS/ATP IL-1B secretion, AlphaLISA, 16 h; active compounds read low; actives 4.7% (n = 360,000); in the data active means activity change below about -50%; inconclusive means mostly about -30% to -49%
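THP-1 cells pretreated 1 hr with compounds (up to 57.5 uM final), then stimulated with LPS (250 ng/mL final) plus ATP (1.25 mM final); secreted IL-1B measured by AlphaLISA after 16 hr, decreased signal indicating inhibition.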
ALOX12 inh = inhibitors of human 12S-lipoxygenase ALOX12 | purified 12hLO, xylenol orange hydroperoxide absorbance | Potency, µM (doses to about 108 µM), usual class: inhibitors | P18054 | actives 1.1% (n = 580,000)
Target sequence (P18054 whole entry, looked up): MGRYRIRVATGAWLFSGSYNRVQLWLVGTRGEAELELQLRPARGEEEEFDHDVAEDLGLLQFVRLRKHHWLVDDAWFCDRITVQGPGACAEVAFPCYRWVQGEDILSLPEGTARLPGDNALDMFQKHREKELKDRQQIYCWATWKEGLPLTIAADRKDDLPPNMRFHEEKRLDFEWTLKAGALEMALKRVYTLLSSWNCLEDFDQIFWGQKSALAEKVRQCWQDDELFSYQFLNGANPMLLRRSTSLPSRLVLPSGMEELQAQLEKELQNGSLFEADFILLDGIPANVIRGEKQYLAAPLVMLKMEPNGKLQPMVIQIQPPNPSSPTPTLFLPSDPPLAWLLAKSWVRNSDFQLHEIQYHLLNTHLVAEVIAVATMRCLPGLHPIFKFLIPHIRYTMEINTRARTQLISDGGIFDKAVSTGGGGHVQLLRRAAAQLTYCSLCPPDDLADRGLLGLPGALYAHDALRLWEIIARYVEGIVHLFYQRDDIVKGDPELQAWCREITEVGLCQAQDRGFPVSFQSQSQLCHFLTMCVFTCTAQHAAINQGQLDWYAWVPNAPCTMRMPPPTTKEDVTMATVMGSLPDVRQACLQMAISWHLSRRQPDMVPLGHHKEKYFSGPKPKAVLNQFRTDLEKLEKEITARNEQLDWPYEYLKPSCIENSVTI
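Purified human 12hLO (150 nM final) in 25 mM Hepes, 0.01% Triton X-100, pH 7.0 was preincubated 15 min at room temperature with compound. Then 40 uM arachidonic acid was added, 30 min. Hydroperoxide was read by Fe-XO absorbance ratio 573/405 nm.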
HT1080 IDH1KD tx = kills HT-1080 cells with IDH1 knockdown | HT-1080 IDH1 knockdown viability, ATP luminescence, 48 h | Potency, µM (highest dose often 46.1 µM), most hits filed as cytotoxic | actives 2% (n = 360,000) | AID 686971
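Viability of IDH1-knockdown HT-1080 fibrosarcoma cells was assessed by CellTiter-Glo after 48 h at 37 °C with titrated compound; concentration-effect curves were classified by fit quality and response size.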
DT40 TDP1 CPT = DT40-hTDP1 cell growth loss with CPT. Potency, µM (series often up to 46.2 µM), usual class: inhibitors. chicken DT40 Tdp1-/-;hTDP1 cells + 20 nM CPT, ATP luminescence, 48 h. actives 12% (n = 420,000); further: nearly all actives have a fitted effect of over 55% in size
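Cell growth measured by CellTiter-Glo luminescence after a minimum 48 h, 37 C compound exposure with 20 nM CPT in Tdp1-knockout DT40 cells stably expressing hTDP1, seeded 400/well; qHTS titration format.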
DT40 TDP1 no CPT = qHTS for Inhibitors of human tyrosyl-DNA phosphodiesterase 1 (TDP1): qHTS in cells in absence of CPT. DT40 Tdp1-/- hTDP1 cells, no CPT, ATP luminescence, 48 h. Potency, µM (series often up to 46.2 µM), usual class: inhibitors. actives 15% (n = 420,000). AID 686978, 2013; further: nearly all actives have a fitted effect of over 55% in size
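Growth kinetics read by CellTiter-Glo luminescence after ≥48 hr at 37 °C. Cells: DT40 Tdp1-/- stably carrying human TDP1, 400 per well, compound exposure in the absence of CPT (DMSO vehicle).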
Numbers stand for hits; n = inactive; u = inconclusive; x = no result given. Only a selection was taken, and hits are over-represented in it overall. Unless noted, the call rests on the fitted dose curve; in most records, active means well fitted curve in the direction sought with a large enough effect; inconclusive means small, poorly fitted or top-dose-only effect, or another doubt; inactive means no such curve, though single readings can be large; an effect the other way counts as inactive or inconclusive.

SMILES | HT1080-NT tox | IL-1B inflam inh | ALOX12 inh | HT1080 IDH1KD tx | DT40 TDP1 CPT | DT40 TDP1 no CPT
COc1ccc(C2CC(c3ccccc3OC(C)=O)=NN2C(=O)/C=C/c2ccccc2)cc1 (stereo not given) | n | n | n | n | 20.6µM | 16.4µM
O=C(c1ccco1)N1CCN(C(=O)c2nnn3c2COC(c2ccc(Cl)cc2)C3)CC1 (stereo not given) | x | x | n | x | x | x
COc1ccc(NC(=O)Cn2c(=O)c(-c3noc(C)n3)c3n(c2=O)CCCC3)cc1 | x | x | n | x | x | x
COc1ccc(-c2nc(C(N)=O)c3[nH]c(=O)n(-c4cccc(C)c4)c3n2)c(OC)c1 | n | n | n | n | u | 23µM
COc1cc2c(cc1OC)C(C)N(CC(=O)Nc1ccc(N(C)C)cc1)CC2 (stereo not given) | x | x | n | x | x | x
Cc1ccc(C2(C(=O)N[C@@H]3COCC[C@@H]3OCc3ccccc3)CC2)cc1 | x | x | n | x | x | x
CCCS(=O)(=O)N1CCC(Oc2ccccc2-c2nc(-c3ccncc3)no2)C1 (stereo not given) | x | x | n | x | x | x
CCCCN(C(=O)c1ccc2c(=O)n3c(nc2c1)CCCCC3)c1ccccc1 | x | x | n | x | x | x
O=C(c1ccc([N+](=O)[O-])cc1)N1CCSC1c1ccc(Cl)cc1 (stereo not given) | n | n | n | n | n | n
CCOc1ccccc1C1CC(=O)NC(C)=C1C(=O)OC1CCCCCC1 (stereo not given) | x | x | n | x | 21µM | 16µM
COc1ccc(N2CCC(CNC(=O)Nc3cccc(OC)c3)C2)cc1 (stereo not given) | n | n | u | n | u | u
CC(C)CC(=O)NC(NC(=S)Nc1ccccc1)C(Cl)(Cl)Cl (stereo not given) | n | -77 | n | u | u | u
COc1cc(OC)c(NC(=O)CCc2ccccc2)cc1Cl | n | n | n | n | n | n
CNC(=S)N1N=C(c2ccc(Br)cc2)CC1c1ccc(OC)cc1 (stereo not given) | n | n | u | n | u | 9.2µM
COc1ccc2c(c1)CCc1c(C(=O)Nc3ccc(OC)c(OC)c3)noc1-2 | n | n | n | n | u | u
Cc1ccc(S(=O)(=O)N2CCCCC2)cc1C(=O)N(CCc1ccccc1)Cc1ccccc1 | n | n | n | n | 8.2µM | 10µM
O=[N+]([O-])c1ccc(C=NCC23CCC4CC(CC(C4)C2)C3)cc1 | x | x | n | x | x | x
CCOC(=O)c1c(-c2ccccc2)oc2ccc(OCC)cc12 | n | n | n | n | n | n
CC(C)CCn1cnc2c(oc3nc4c(cc32)CCCC4)c1=O | n | u | n | n | u | 20.6µM
CCOC(=O)c1c(CN2CCN(c3ccccc3)CC2)oc2cc(Br)c(O)cc12 | u | n | u | n | u | u
Cc1c(NC(=O)Nc2cc(Cl)ccc2Cl)c(=O)n(-c2ccccc2)n1C | n | n | n | n | n | n
CCN(CC)c1ccc(S(=O)(=O)N(CC)CC)cc1N | x | x | n | x | x | x
N#Cc1ccc(CSc2nnc(-c3c[nH]c4ccccc34)n2-c2ccccc2)cc1 | n | -67.1 | n | u | u | 23.1µM
CC(C)(C)c1cc(NC(=O)c2c(F)cccc2Cl)n(-c2ccccc2)n1 | n | n | n | n | u | u
COc1cc(/C=C/C(=O)OCc2ccc(C#N)cc2)cc(OC)c1OC | x | x | n | x | x | x
SMILES | HT1080-NT tox | IL-1B inflam inh | ALOX12 inh | HT1080 IDH1KD tx | DT40 TDP1 CPT | DT40 TDP1 no CPT
CCNC(=S)N/N=C/c1ccc(OCC(=O)Nc2ccc(OC)cc2)c(OC)c1 | n | n | n | n | u | u
O=C1/C(=C\c2ccco2)SC(=S)N1C1CCS(=O)(=O)C1 (stereo not given) | u | x | u | u | 23µM | 21µM
CCOC(=O)c1sc(NC(=O)CCN2CCN(C)CC2)c(C(=O)OCC)c1C | 21µM | n | n | u | u | u
Cc1oc(-c2ccc(Cl)cc2)nc1CN1CCCC(C(=O)N2CCOCC2)C1 (stereo not given) | n | n | u | n | u | u
Cc1oc(-c2nc(C#N)c(NCc3ccccc3)o2)cc1S(=O)(=O)N1CCCCC1 | x | x | n | x | x | x
CCc1cccc2c(N=O)c(O)[nH]c12 | n | -64 | n | n | n | n
C[n+]1cc(C(=O)N2CCCCC2)ccc1/C=C/c1c[nH]c2ccccc12 | n | n | 20µM | n | n | n
COc1ccc(NS(=O)(=O)c2ccc(C)c(C(=O)NC3CCN(Cc4ccccc4)CC3)c2)cc1 | n | n | u | n | 16.4µM | u
CC1CCc2c(sc3ncn4c(SCC(=O)NCc5ccco5)nnc4c23)C1 (stereo not given) | n | n | n | n | u | 21µM
COc1cccc(NC(=O)CN(C)C(=O)c2ccc(-c3ccc(Cl)cc3)o2)c1 | n | n | n | n | u | u
CCNC(=S)Nc1ccc2c(c1)c(=O)n(C)n2Cc1cccc(C(F)(F)F)c1 | n | n | u | n | u | 23µM
CCCCCn1c(CCCNC(=O)CC)nc2ccccc21 | n | n | n | n | 21µM | 16µM
COc1cc(/C=N/NC(=O)c2nnn(-c3nonc3N)c2C(C)C)ccc1OCc1ccc(F)cc1 | u | u | n | 12µM | u | 21µM
CCN(CC)CCN(C(=O)c1ccco1)c1nc2cc(C)cc(C)c2s1 | x | x | u | x | u | 23µM
CC(C)CCNC(=O)Nc1ccc2c(c1)N(C)C(=O)c1ccccc1S2 | x | x | n | x | 14.6µM | 16.4µM
COc1ccccc1N1CCN(CC(=O)c2ccc(F)cc2)CC1 | n | n | 1.1µM | n | n | n
O=C(Nc1ccsc1C(=O)O)c1ccc(Cl)cc1 | n | n | u | n | n | u
COCCO[C@H]1C(=O)N(C2CCN(Cc3cccc(OC)n3)CC2)[C@H]1c1ccncc1 | x | x | n | x | x | x
CCOC(=O)N1CCN(c2ccc(S(=O)(=O)N(Cc3ccccc3)Cc3ccccc3)cn2)CC1 | n | n | n | n | 13µM | 13µM
Cc1ccc(S(=O)(=O)N2CCN(Cc3cccc4cccnc34)CC2)c(C)c1 | x | x | n | x | x | x
